Where “and” joins values, the source holds several entries; their conditions need not be identical. Equal entries are not always repeated. The source holds several records for some structures; these can differ, active in one and inactive in another. Calls of active or inactive are those of the source. How the source made its calls: active means hit-call score of the fitted dose curve at least 0.9, where 1 is the maximum; inactive means score below 0.9.
How the values were obtained:
[1] = read-out: Macrophage colony-stimulating factor (MCSF), CSF1 (gene 1435); test: BSK_hDFCGF_MCSF: BioMAP Diversity Plus: hDFCGF Assay for Macrophage colony-stimulating factor (MCSF) Biomarker Activity (AID 2283060); conditions: primary human foreskin fibroblasts; actives raise or lower the signal
Outline: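 ELISA read-out of M-CSF in human dermal foreskin fibroblast cultures, 24 h after chemical dosing; gain or loss of signal fitted bidirectionally relative to DMSO baseline.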

[2] = read-out: Monokine induced gamma interferon (MIG), CXCL9 (gene 4283); test: BSK_hDFCGF_MIG: BioMAP Diversity Plus: hDFCGF Assay for Monokine induced gamma interferon (MIG) Biomarker Activity (AID 2283063); conditions: primary human foreskin fibroblasts; actives raise or lower the signal
Outline: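 Fibroblasts (human foreskin, primary) dosed, 24 h, MIG by ELISA; fit bidirectional vs DMSO.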

[3] = read-out: Matrix Metallopeptidase 1 (MMP1), MMP1 (gene 4312); test: BSK_hDFCGF_MMP1: BioMAP Diversity Plus: hDFCGF Assay for Matrix Metallopeptidase 1 (MMP1) Biomarker Activity (AID 2283064); conditions: primary human foreskin fibroblasts; actives raise or lower the signal
Outline: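 MMP1 levels quantified by ELISA 24 h after dosing human dermal fibroblast cultures, with parallel SRB total-protein staining for overt cytotoxicity. Data fitted in both directions against DMSO baseline.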

[4] = read-out: Plasminogen activator inhibitor-1 (PAI1), SERPINE1 (gene 5054); test: BSK_hDFCGF_PAI1: BioMAP Diversity Plus: hDFCGF Assay for Plasminogen activator inhibitor-1 (PAI1) Biomarker Activity (AID 2283066); conditions: primary human foreskin fibroblasts; actives raise or lower the signal
Outline: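 ELISA readout of PAI-1 from primary human skin fibroblast cultures, 24 h after compound addition. Gain or loss of signal was fitted bidirectionally against DMSO baseline.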

[5] = read-out: Intercellular Adhesion Molecule 1 (ICAM1), ICAM1 (gene 3383); test: BSK_KF3CT_ICAM1: BioMAP Diversity Plus: KF3CT Assay for Intercellular Adhesion Molecule 1 (ICAM1) Biomarker Activity (AID 2283067); conditions: primary human keratinocytes with fibroblasts; actives raise or lower the signal
Outline: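 ELISA readout of ICAM-1; KF3CT human skin co-culture (keratinocytes + foreskin fibroblasts), 24 h post-dose; gain/loss fit vs DMSO baseline.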

[6] = read-out: Interferon-gamma inducible Protein 10 (IP10), CXCL10 (gene 3627); test: BSK_KF3CT_IP10: BioMAP Diversity Plus: KF3CT Assay for Interferon-gamma inducible Protein 10 (IP10) Biomarker Activity (AID 2283068); conditions: primary human keratinocytes with fibroblasts; actives raise or lower the signal
Outline: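 Signal is secreted/surface IP-10 by ELISA in a human primary skin co-culture of keratinocytes and foreskin fibroblasts, taken 24 h post-dosing; DMSO served as negative control.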

[7] = BSK_KF3CT_SRB: Viability Assessment in the BioMAP Diversity Plus: KF3CT Assay (AID 2283069); conditions: primary human keratinocytes with fibroblasts;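 further: total protein by sulforhodamine B staining as a cytotoxicity measure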
Outline: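 Cytotoxicity was gauged by SRB staining (0.1% SRB, 10% TCA fixation, 560 nm) of parallel cultures at 24 h. The cells were primary human skin keratinocytes co-cultured with fibroblasts, and activity was fitted in both directions against DMSO.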

[8] = read-out: Interleukin-1 alpha (IL1a), IL1A (gene 3552); test: BSK_KF3CT_IL1a: BioMAP Diversity Plus: KF3CT Assay for Interleukin-1 alpha (IL1a) Biomarker Activity (AID 2283070); conditions: primary human keratinocytes with fibroblasts; actives raise or lower the signal
Outline: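 IL-1a was detected by ELISA 24 h after chemical treatment of a co-culture of human skin keratinocytes and foreskin fibroblasts. Gain or loss of signal was fitted against the DMSO baseline.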

[9] = read-out: TIMP metallopeptidase inhibitor 2 (TIMP2), TIMP2 (gene 7077); test: BSK_KF3CT_TIMP2: BioMAP Diversity Plus: KF3CT Assay for TIMP metallopeptidase inhibitor 2 (TIMP2) Biomarker Activity (AID 2283071); conditions: primary human keratinocytes with fibroblasts; actives raise or lower the signal
Outline: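 ELISA readout of TIMP-2 in keratinocyte plus foreskin fibroblast co-cultures (human skin primary cells), 24 h post-dose. Gain or loss of signal fitted relative to DMSO.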

[10] = read-out: C-C motif chemokine 2 (Homo sapiens) (UniProt P13500); test: BSK_KF3CT_MCP1: BioMAP Diversity Plus: KF3CT Assay for Monocyte Chemoattractant Protein 1 (MCP1/CCL2) Biomarker Activity (AID 2283073); conditions: primary human keratinocytes with fibroblasts; actives raise or lower the signal
Outline: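 KF3CT skin co-culture (keratinocytes/foreskin fibroblasts), 24 h post-dose; MCP-1 by ELISA; gain/loss of signal fit bidirectionally vs DMSO baseline.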

[11] = read-out: Matrix Metallopeptidase 9 (MMP9), MMP9 (gene 4318); test: BSK_KF3CT_MMP9: BioMAP Diversity Plus: KF3CT Assay for Matrix Metallopeptidase 9 (MMP9) Biomarker Activity (AID 2283074); conditions: primary human keratinocytes with fibroblasts; actives raise or lower the signal;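 on AC50: MMP9 protein level quantified by ELISA in the co-culture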
Outline: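 MMP-9 quantified by ELISA after 24 h chemical treatment of primary human skin keratinocyte/fibroblast co-cultures; gain or loss fitted against DMSO, with parallel SRB staining (0.1% SRB, 560 nm) for overt cytotoxicity.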

[12] = read-out: urokinase plasminogen activator (uPA), PLAU (gene 5328); test: BSK_KF3CT_uPA: BioMAP Diversity Plus: KF3CT Assay for urokinase plasminogen activator (uPA) Biomarker Activity (AID 2283075); conditions: primary human keratinocytes with fibroblasts; actives raise or lower the signal
Outline: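 ELISA read-out of uPA 24 h after dosing human skin keratinocytes co-cultured with foreskin fibroblasts. Signal change fitted both ways relative to DMSO; sulforhodamine B on parallel cultures marks overt cytotoxicity.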

CD40, CD40 (gene 958) = test: BSK_LPS_CD40: BioMAP Diversity Plus: LPS Assay for CD40 Biomarker Activity (AID 2283076); conditions: primary human HUVEC with PBMC; actives raise or lower the signal
Outline: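 ELISA readout of CD40 in HUVEC/PBMC co-culture (BSK_LPS system), 24 h post-dosing; bidirectional curve fit, DMSO baseline; parallel SRB total-protein staining for cytotoxicity.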

[13] = read-out: Interleukin-8 (IL8), CXCL8 (gene 3576); test: BSK_LPS_IL8: BioMAP Diversity Plus: LPS Assay for Interleukin-8 (IL8) Biomarker Activity (AID 2283078); conditions: primary human HUVEC with PBMC; actives raise or lower the signal
Outline: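 HUVEC + PBMC co-culture, LPS-activated; test chemicals dosed, IL-8 read by ELISA at 24 h. Bidirectional curve fit vs DMSO baseline (gain or loss of signal).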

[14] = BSK_LPS_SRB: Viability Assessment in the BioMAP Diversity Plus: LPS Assay (AID 2283079); conditions: primary human HUVEC with PBMC;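 further: total protein by sulforhodamine B absorbance as a cytotoxicity measure; measured one day after compound addition; fitted in both directions against DMSO so loss or gain of signal counts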
Outline: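 HUVEC + PBMC co-culture, LPS-stimulated; compound 24 h. 10% TCA fix, 0.1% SRB stain, A560. Bidirectional fit vs DMSO.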

[15] = BSK_hDFCGF_SRB: Viability Assessment in the BioMAP Diversity Plus: hDFCGF Assay (AID 2283061); conditions: primary human foreskin fibroblasts;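 further: cells exposed to compound for 24 h before the read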
Outline: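 Primary human foreskin fibroblasts; 24 h post-dose; fixed 10% TCA, stained 0.1% SRB, A560 read; total protein as overt cytotoxicity measure; curves fit bidirectionally vs DMSO control.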

[16] = read-out: E-selectin (Homo sapiens) (UniProt P16581); test: BSK_LPS_Eselectin: BioMAP Diversity Plus: LPS Assay for Eselectin Biomarker Activity (AID 2283077); conditions: primary human HUVEC with PBMC; actives raise or lower the signal
Outline: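 ELISA readout of E-selectin, 24 h post-dose, HUVEC + PBMC co-culture (LPS system). Gain or loss of signal vs DMSO baseline, bidirectional fit.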

[17] = read-out: Vascular cell adhesion molecule 1 (VCAM1), VCAM1 (gene 7412); test: BSK_hDFCGF_VCAM1: BioMAP Diversity Plus: hDFCGF Assay for Vascular cell adhesion molecule 1 (VCAM1) Biomarker Activity (AID 2283065); conditions: primary human foreskin fibroblasts; actives raise or lower the signal
Outline: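 ELISA read-out of VCAM-1 on human skin fibroblasts, 24 h post-dose; gain or loss of signal fitted bidirectionally against DMSO baseline.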

[18] = read-out: TIMP metallopeptidase inhibitor 1 (TIMP1), TIMP1 (gene 7076); test: BSK_hDFCGF_TIMP1: BioMAP Diversity Plus: hDFCGF Assay for TIMP metallopeptidase inhibitor 1 (TIMP1) Biomarker Activity (AID 2283062); conditions: primary human foreskin fibroblasts; actives raise or lower the signal
Outline: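 ELISA readout of TIMP-1 from human dermal foreskin fibroblast cultures 24 h post-dosing. Curves were fitted in both directions against DMSO baseline, with SRB total-protein staining in parallel cultures as a cytotoxicity check.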

[19] = read-out: Transforming growth factor beta 1 (TGFb1), TGFB1 (gene 7040); test: BSK_KF3CT_TGFb1: BioMAP Diversity Plus: KF3CT Assay for Transforming growth factor beta 1 (TGFb1) Biomarker Activity (AID 2283072); conditions: primary human keratinocytes with fibroblasts; actives raise or lower the signal
Outline: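 Read-out: ELISA for TGF-b1 in keratinocyte/foreskin fibroblast human skin co-culture, 24 h after dosing; bidirectional curve fit vs DMSO baseline; gain or loss of signal scored.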

Measured: AC50

Sequence of E-selectin (Homo sapiens) (P16581 whole entry, looked up): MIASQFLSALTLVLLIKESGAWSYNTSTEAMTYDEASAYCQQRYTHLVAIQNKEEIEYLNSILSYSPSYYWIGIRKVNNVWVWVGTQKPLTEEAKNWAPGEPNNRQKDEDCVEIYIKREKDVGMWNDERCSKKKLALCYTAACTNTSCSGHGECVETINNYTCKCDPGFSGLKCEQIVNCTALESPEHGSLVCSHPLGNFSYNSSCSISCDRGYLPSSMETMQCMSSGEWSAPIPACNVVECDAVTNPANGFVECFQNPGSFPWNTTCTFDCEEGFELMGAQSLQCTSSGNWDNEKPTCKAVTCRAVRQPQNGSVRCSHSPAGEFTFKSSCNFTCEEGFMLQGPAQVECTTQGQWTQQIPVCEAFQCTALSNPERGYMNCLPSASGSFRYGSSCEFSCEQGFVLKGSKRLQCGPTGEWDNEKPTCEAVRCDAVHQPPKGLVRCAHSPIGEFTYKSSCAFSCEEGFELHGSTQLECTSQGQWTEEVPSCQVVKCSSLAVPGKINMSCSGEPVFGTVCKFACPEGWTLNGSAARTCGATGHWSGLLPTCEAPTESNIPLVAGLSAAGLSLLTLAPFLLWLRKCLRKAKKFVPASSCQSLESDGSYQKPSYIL

C=CC(F)(F)C(F)(F)C(F)(F)C(F)(F)C(F)(F)C(F)(F)C(F)(F)C(F)(F)C=C
inactive: [1] | [2] | [3] | [4] | [5] | [6] | [7] | [8] | [9] | [10] | [11] | [12] | CD40, CD40 (gene 958) | [13] | [14]

FC(F)(F)C(F)(F)C(F)(F)C(F)(F)C(F)(F)C(F)(F)C(F)(F)I
active: [11] 244 nM
inactive: [1] | [15] | [2] | [3] | [4] | [5] | [6] | [7] | [8] | [9] | [10] | [11] | [12] | CD40, CD40 (gene 958) | [16] | [13] | [14]

COC(=O)CCC(F)(F)C(F)(F)C(F)(F)C(F)(F)F
inactive: [1] | [2] | [3] | [17] | [4] | [5] | [6] | [7] | [8] | [9] | [10] | [11] | [12] | CD40, CD40 (gene 958) | [16] | [13] | [14]

CCCCCCCCC(F)(F)C(F)(F)C(F)(F)C(F)(F)C(F)(F)C(F)(F)F
inactive: [1] | [15] | [2] | [3] | [4] | [5] | [6] | [7] | [8] | [9] | [10] | [11] | [12] | CD40, CD40 (gene 958) | [16] | [13] | [14]

FC1CC(F)(F)C(F)(F)C1(F)F (stereo not drawn)
inactive: [1] | [18] | [2] | [3] | [4] | [5] | [6] | [7] | [8] | [9] | [10] | [11] | [12] | CD40, CD40 (gene 958) | [13] | [14]

CCO[Si](CCC(F)(F)C(F)(F)C(F)(F)C(F)(F)C(F)(F)C(F)(F)F)(OCC)OCC
inactive: [1] | [18] | [2] | [3] | [17] | [4] | [5] | [6] | [7] | [8] | [9] | [10] | [11] | [12] | CD40, CD40 (gene 958) | [16] | [13] | [14]
active: CD40, CD40 (gene 958) 1.4 µM

CCCCCCCOC(=O)c1ccccc1C(=O)OCCCCCCC
inactive: [1] | [2] | [3] | [4] | [5] | [6] | [7] | [8] | [9] | [19] | [10] | [11] | [12] | CD40, CD40 (gene 958) | [16] | [13] | [14]

FC(F)(F)C(F)(F)C(F)(F)C(F)(F)C(F)(F)C(F)(F)C(F)(F)Br
inactive: [1] | [18] | [2] | [3] | [17] | [4] | [5] | [6] | [7] | [8] | [9] | [10] | [11] | [12] | CD40, CD40 (gene 958) | [13] | [14]

O=C(Cl)C(F)(F)C(F)(F)C(F)(F)C(F)(F)C(F)(F)C(F)(F)C(F)(F)C(F)(F)F
active: [2] 21.7 µM and 44.1 µM and 30 µM | [4] 47.5 µM and 48.5 µM and 54.6 µM | [6] 20.3 µM and 30 µM | [9] 45.7 µM and 50.2 µM and 49.8 µM | [10] 54.5 µM and 53.2 µM | [11] 43.6 µM and 47.6 µM and 54.8 µM | CD40, CD40 (gene 958) 20.1 µM and 48.8 µM | [13] 51.2 µM | [14] 44.7 µM and 42.3 µM
inactive: [1] | [18] | [3] | [5] | [6] | [7] | [8] | [10] | [12] | CD40, CD40 (gene 958) | [13] | [14]

FC(F)(F)C(F)(F)C(F)(F)C(F)(F)C(F)(F)C(F)(F)CC1CO1 (stereo not drawn)
inactive: [1] | [18] | [2] | [3] | [17] | [4] | [5] | [6] | [7] | [8] | [9] | [10] | [11] | [12] | CD40, CD40 (gene 958) | [16] | [13] | [14]

FC(F)(F)C(F)(F)C(F)(F)C(F)(F)C(F)(F)C(F)(F)C(F)(F)C(F)(F)CCS
inactive: [1] | [2] | [3] | [17] | [4] | [5] | [6] | [7] | [8] | [9] | [10] | [11] | [12] | CD40, CD40 (gene 958) | [16] | [13] | [14]

FC(F)(F)C(F)(F)CNCC(F)(F)C(F)(F)F
inactive: [1] | [15] | [2] | [3] | [4] | [5] | [6] | [7] | [8] | [9] | [10] | [11] | [12] | CD40, CD40 (gene 958) | [13] | [14]

Reference: PubChem BioAssay (EPA / NIEHS)
